Screening data: PubChem, National Center for Advancing Translational Sciences (NCATS)
A selection: hits, their analogues and other compounds. The true share with any hit is near 12%.
BAZ2B inh = blocks human BAZ2B | AlphaScreen BAZ2B-H3K14Ac peptide displacement | hit rate 4.4% among 360,000 | Q9UIF8 | Potency, µM (series often up to 114 µM), without a hit: at the top dose activity change, negative = inhibition, most hits filed as inhibitors | AID 504333; note: potency is the fitted concentration of half-maximal effect; % is set by controls: 0 for no effect and ±100 for the full control effect; nearly all actives have a fitted effect of over 60% in size
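Multi-concentration screen (max 110 uM) measuring displacement of acetylated histone H3 peptide from BAZ2B by AlphaScreen, using 50 nM protein, 50 nM peptide and 10 ug/mL streptavidin donor plus Ni-chelate acceptor beads.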
G9a block = blocks human histone lysine methyltransferase G9a; AID 504332; Potency, µM (series often up to 102 µM), for the others: at the top dose activity, negative = inhibition, hits mostly inhibitors; hit rate 8.8% among 350,000; G9a H3K9 monomethylation, AlphaScreen, 2 h; Q96KQ7; note: potency is the fitted concentration of half-maximal effect; % is set by controls: 0 for no effect and ±100 for the full control effect; nearly all actives have a fitted effect of over 75% in size
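Compounds were preincubated with 20 nM G9a for 15 min, after which biotinylated H3K9 peptide (500 nM) and SAM (20 uM) started a 2 h room-temperature reaction. Monomethylated product was quantified by antibody-based AlphaScreen chemiluminescence.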
HP1b chromo inh = HP1-beta chromodomain-methylated histone interaction inhibition; P83916; Potency, µM (titrated, usually from 114 µM), without a hit: at the highest dose activity change, negative = inhibition, usual class: inhibitors; AlphaScreen HP1-beta / biotin-H3K9me3 peptide binding; AID 540317; hit rate 0.56% among 390,000; note: potency is the fitted concentration of half-maximal effect; nearly all actives have a fitted effect of over 70% in size
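HP1-beta protein (50 nM final) preincubated 30 min at room temperature with biotinylated H3(1-18)K9me3 peptide (50 nM) in PBS pH 7.4, 0.01% Tween-20, then compound added for 30 min. AlphaScreen streptavidin donor/nickel chelate acceptor beads (10 ug/mL final), 30 min dark, luminescence read.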
PLK1 PBD block = inhibitors of human PLK1 polo-box domain binding; P53350; Plk1 PBD binding of FITC phosphopeptide, fluorescence polarization; Potency, µM, inactives show max response, negative = inhibition, hits mostly inhibitors; hit rate 2.8% among 360,000; note: potency is the fitted concentration of half-maximal effect; series mostly up to about 57 µM; % is set by controls: 0 for no effect and ±100 for the full control effect; nearly all actives have a fitted effect of over 65% in size
JMJD2A Tudor inh = JMJD2A Tudor domain (human) inhibition; O75164; Potency, µM (top dose mostly 114 µM), without a hit: at the highest dose activity change, negative = inhibition, hits mostly inhibitors; AID 504339; AlphaScreen JMJD2A-Tudor / H3K4me3 peptide binding; hit rate 4.4% among 390,000; note: potency is the fitted concentration of half-maximal effect; % is set by controls: 0 for no effect and ±100 for the full control effect; nearly all actives have a fitted effect of over 50% in size
Target sequence (O75164 whole entry, looked up, the tested form may be a part): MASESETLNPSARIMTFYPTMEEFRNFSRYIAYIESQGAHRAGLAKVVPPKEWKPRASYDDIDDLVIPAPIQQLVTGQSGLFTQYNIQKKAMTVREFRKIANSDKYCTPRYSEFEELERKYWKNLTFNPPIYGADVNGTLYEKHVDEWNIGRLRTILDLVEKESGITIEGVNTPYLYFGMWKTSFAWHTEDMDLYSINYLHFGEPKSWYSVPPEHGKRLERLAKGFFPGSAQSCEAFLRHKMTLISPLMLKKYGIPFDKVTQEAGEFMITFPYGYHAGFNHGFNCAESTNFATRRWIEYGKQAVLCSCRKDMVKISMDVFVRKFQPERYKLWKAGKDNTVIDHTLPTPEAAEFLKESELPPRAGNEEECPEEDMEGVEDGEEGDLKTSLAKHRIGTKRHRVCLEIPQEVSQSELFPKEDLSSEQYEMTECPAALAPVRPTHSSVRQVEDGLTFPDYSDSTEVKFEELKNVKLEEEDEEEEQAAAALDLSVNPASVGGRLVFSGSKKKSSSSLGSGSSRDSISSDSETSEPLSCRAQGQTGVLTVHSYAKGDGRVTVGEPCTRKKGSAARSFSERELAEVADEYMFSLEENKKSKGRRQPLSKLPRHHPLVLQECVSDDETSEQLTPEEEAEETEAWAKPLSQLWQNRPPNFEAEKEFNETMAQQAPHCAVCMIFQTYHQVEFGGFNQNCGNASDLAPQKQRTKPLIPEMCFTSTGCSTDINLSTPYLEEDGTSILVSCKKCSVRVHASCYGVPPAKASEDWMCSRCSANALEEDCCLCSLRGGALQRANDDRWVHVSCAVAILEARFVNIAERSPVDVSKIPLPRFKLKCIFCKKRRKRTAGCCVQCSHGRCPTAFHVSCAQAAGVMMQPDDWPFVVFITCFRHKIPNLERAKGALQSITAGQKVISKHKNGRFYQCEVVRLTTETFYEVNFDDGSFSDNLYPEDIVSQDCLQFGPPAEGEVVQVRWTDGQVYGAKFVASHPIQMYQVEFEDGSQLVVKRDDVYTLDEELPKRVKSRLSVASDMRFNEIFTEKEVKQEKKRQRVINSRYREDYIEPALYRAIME
PI5P4Ka inh = PI5P4K alpha (human) kinase inhibition; P48426; PI5P4Kalpha enzyme, ADP-Glo luminescence, 60 min; hits give low values; max response, %; hit rate 1.2% among 330,000; AID 652105; active = max response of -50% or lower; inconclusive = between -30% and -50%; inactive = -30% or higher; note: value at the top dose of about 77 µM; % is set by controls: 0 for no effect and ±100 for the full control effect
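ADP-Glo luminescence end-point after a 60 min room-temperature kinase reaction. PI5P4Kalpha and substrate in HEPES pH 7.4 buffer with EGTA, 0.1% CHAPS and 5% DMSO; ATP at 5 microM final.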
* = called active by the depositor; ? = inconclusive; · = not tested or not shown; [ ] = remark or other dose. Unless noted, calls come from the whole dose curve; as a rule, active = well fitted curve in the direction sought with a large enough effect; inconclusive = small, poorly fitted or top-dose-only effect, or another doubt; inactive = no such curve, though single readings can be large; an effect the other way counts as inactive or inconclusive.

SMILES	BAZ2B inh	G9a block	HP1b chromo inh	PLK1 PBD block	JMJD2A Tudor inh	PI5P4Ka inh
Cc1oc(-c2cccc(Cl)c2)nc1CN1CCCC(C(=O)N2CCN(c3ccc(F)cc3)CC2)C1 (stereo unspecified)	10µM*	18µM*	?	·	40µM*	·
COc1ccc(CCNC(=O)c2sc3nc4n(c(=O)c3c2C)CCC4)cc1	7%	-38%	15%	-13%	-5%	6
COc1ccc(-n2c(C)cc(C3=NNC(=NC4CC4)SC3)c2C)cc1	-11%	42%	?	-23%	?	-21
CS(=O)(=O)C1=C(O)C(=O)N(CCCC(=O)O)C1c1ccccc1F (stereo unspecified)	-3%	-8%[59 µM]	15%	-11%	50µM*	0
CCCCN(C(=O)c1cccc(-n2cccc2)c1)c1c(N)n(Cc2ccccc2)c(=O)[nH]c1=O	45µM*	11%[0.501 µM]	·	·	·	·
O=C(O)c1cccc2cccc(-c3c4ccc(=O)c(O)c-4oc4c(O)c(O)ccc34)c12	·	·	?	4.7µM*	0.79µM*	-95*
CCOC(=O)CCC(=O)c1c(C)oc2ccc(OC)cc12	6%	-4%[12.7 µM]	59%	-9%	24%	2
CCCNC(=O)C(NS(=O)(=O)c1ccc2c(c1)c(=O)n(C)c(=O)n2C)c1ccccc1 (stereo unspecified)	-2%	40µM*	37%	-23%	-13%	-1
CN[C@H]1[C@@H](O)[C@@H](NC)[C@@H]2O[C@@]3(O)C(=O)C[C@@H](C)O[C@H]3O[C@H]2[C@H]1O	·	32%[21.5 µM]	·	·	·	·
CCOC(=O)c1c(NC(=O)CS(=O)(=O)c2ccc(C)cc2)sc2c1CCCCC2	-6%	-1%[59 µM]	-10%	·	-15%	·
Cc1ccc(S(=O)(=O)N2CCN(c3nc(-c4ccc(CN5CCNCC5)s4)nc4ccccc34)CC2)cc1	·	·	-20%	·	?	·
O=C(c1cc2c(s1)CCC2)N1C(=O)c2ccccc2S1(=O)=O	50µM*	40µM*	21%	-8%	?	0
CC(=O)NCCC(=O)NCc1ccc(F)cc1	2%	1%[12.7 µM]	50%	-2%	6%	-2
CCOC(=O)C1=C(C)NC(C)=C(C(=O)OCC)C1c1cn(-c2ccccc2)nc1-c1ccco1	-4%	2%[12.7 µM]	33%	-9%	-6%[11.4 µM]	-3
CCOC(=O)N1CCN(c2ccc(Cl)cc2)CC1	4%	15%[59 µM]	19%	-5%	-7%[57.1 µM]	5
CCCCOc1ccc(NC(=O)Nc2nnc(C)s2)cc1	-22%	79µM*	52%	2%	-8%	5
COn1c(-c2ccccc2)nc2c1CCc1c-2no[n+]1[O-]	6%	14%[59 µM]	19%	-12%	-6%	2
Cc1ccccc1C(=O)Oc1ccc(Cl)cc1C(=S)N1CCOCC1	-12%	-5%	1%	0%	-26%	2
COc1ccc(N2CCN(C(=O)c3oc4ccccc4c3NC(=O)CCc3cc(OC)no3)CC2)cc1	?	35µM*	-21%	-4%	45µM*	-1
O=C(c1cccc(NS(=O)(=O)c2ccc(Br)cc2)c1)N1CCN(c2ccccc2O)CC1	-28%	50µM*	6%	-9%	-33%	-17
O=C(/C=C\c1ccco1)Nc1ccc(N2CCN(C(=O)c3ccccc3)CC2)cc1	71µM*	?	-12%	-8%	-27%	-7
CCC(C)NCCCCOc1ccc(Br)cc1 (stereo unspecified)	?	8.9µM*	?	-6%	1.6µM*	0
Nc1c(O)cccc1C(=O)O	·	·	-15%	-18%	56µM*	-23
CCCN(CCC)Cc1cc(=O)oc2cc(C)c(C)cc12	·	·	·	1%	·	-1
N#Cc1nc(NCC(F)F)c2ncn(-c3cc(F)cc(F)c3)c2n1	·	·	·	·	-10%	·
COc1cccc(/C=C2\SC(=S)N(CCC(=O)Nc3ccc(O)cc3)C2=O)c1	-31%	20%	13%	-7%	-17%	1
O=S(=O)(c1ccccc1)N(CC1CO1)c1cc(Cl)ccc1Cl (stereo unspecified)	12%	12%	35%	-2%	10%	-2
